Here are results for 28 compounds from PubChem BioAssay AID777 (Sanford-Burnham Center for Chemical Genomics, 2007).

The term inhibition denotes the drop in the measured response relative to a control, in per cent.

Structures are written as SMILES. Screen size: about 96,000 compounds; about 19,000 (20%) were called active.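 The calls were made as follows: active = blocking of liver enzyme CYP2C9 beyond about 50% at 5 µM (limit read from the data); inactive = the rest.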 Not all results are given here.

The target in the assay is Cytochrome P450 2C9 (Homo sapiens) (UniProt P11712). Put plainly: blockers of cytochrome P450 2C9 activity – biochemical, luminescence, ADME assay, primary screen (AID 777). To be noted: CYP2C9 Supersomes, luciferin-H conversion, at 5 µM, hits give high values.
Cytochrome P450 2C9 (Homo sapiens), sequence (P11712 whole entry, looked up): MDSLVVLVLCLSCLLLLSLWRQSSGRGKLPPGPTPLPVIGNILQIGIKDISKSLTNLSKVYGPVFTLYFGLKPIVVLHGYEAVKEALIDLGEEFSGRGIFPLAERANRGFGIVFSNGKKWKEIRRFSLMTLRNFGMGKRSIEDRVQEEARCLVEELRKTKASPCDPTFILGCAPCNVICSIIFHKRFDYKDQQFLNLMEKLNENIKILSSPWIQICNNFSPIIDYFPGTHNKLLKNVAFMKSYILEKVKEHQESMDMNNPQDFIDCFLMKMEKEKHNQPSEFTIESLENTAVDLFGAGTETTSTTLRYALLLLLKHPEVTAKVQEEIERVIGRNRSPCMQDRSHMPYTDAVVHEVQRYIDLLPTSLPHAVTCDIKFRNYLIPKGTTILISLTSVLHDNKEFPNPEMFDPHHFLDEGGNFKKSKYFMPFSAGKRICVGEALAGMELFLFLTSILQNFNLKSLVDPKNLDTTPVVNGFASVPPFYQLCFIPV
As to `CCSc1nc(-c2ccc(OC)cc2)cc(-c2ccc(OC)cc2)c1C#N`, the inhibition was 75.3% (active). As for `Cc1ccc2cc(C#N)c(SCC(=O)NCC3CCCO3)nc2c1C` (stereo not drawn), the figure is -3.8% (inactive); as for `CC1(C)CC(CCC(=O)Nc2ccccc2Cl)C(=O)O1` (stereo not drawn), -35.4% (inactive). As for `CCCCCCCC(=O)NC(Nc1ccccc1OC)C(Cl)(Cl)Cl` (stereo not drawn), the figure is 12.1% (inactive); as for `COc1ccc(NC(=O)Nc2cccc3cccnc23)cc1`, -39.1% (inactive); as for `COc1cc(/C=C(/NC(=O)c2ccccc2)C(=O)Nc2cccc(O)c2)c([N+](=O)[O-])cc1OC`, 16.6% (inactive).

As for `O=c1[nH]c(-c2ccccc2)c(-c2ccccc2)[nH]1`, the inhibition is 17.9% (inactive).

For the compound `COc1ccc(CCNC(=O)CCn2c(=O)oc3ccccc32)cc1OC`, the inhibition is 8.1% (inactive). The value for `CC1=CC(C)(C)Nc2ccc(OC(=O)CN3C(=O)C4CCCCC4C3=O)cc21` (stereo not drawn) was 10.9% (inactive); that for `COCc1cc(C)nc2sc3c(=O)n(-c4cccc5ccccc45)nnc3c12` was 26.8% (inactive); that for `CCOC(=O)N1CCN(C(=O)c2cnc3n(c2=O)CCS3)CC1` was -13.7% (inactive). As for `C=CCOc1c2ccc(C(=O)N(CC)c3ccc(OC)cc3)cc2nn1C`, the figure is 47.3% (inactive).

Regarding `COCCn1c(CN2CCC(Cc3ccccc3)CC2)nc2c1c(=O)n(C)c(=O)n2C`, the inhibition was 54.2% (active). As for `COc1ccc(C2N=C(N)N=C(N)N2c2ccccc2)cc1OC` (stereo not drawn), the figure is -7% (inactive).

In the case of `Cc1cccc2cc(CN(Cc3nnnn3Cc3ccccc3)C3CCCC3)c(=O)[nH]c12`, the inhibition was 91.5% (active). As for `CCCc1nnc(NC(=O)c2cccs2)s1`, the figure is 14.9% (inactive). As for `O=C1NC(c2ccncc2)Nc2sc3c(c21)CCCC3` (stereo not drawn), the figure is 49.1% (inactive). As for `COCc1cc(C(C)=O)ccc1OC`, the figure is -37.2% (inactive); as for `O=C(NC1CC1)c1ccc2c(c1)NC(=O)c1ccccc1S2`, 11.1% (inactive); as for `Cc1noc(C)c1COC(=O)Cn1c(C)nc2ccccc21`, 10.7% (inactive). With `Cn1c(CNC(=O)C(C)(C)C)nc2ccccc21`, the inhibition is -13.1% (inactive). As for `COCCNC(=S)c1ccc(OC)cc1`, the figure is -13.3% (inactive); as for `O=C(Cn1c(-c2ccc(Cl)cc2)noc1=O)N1CCN(c2ccccc2F)CC1`, 1.4% (inactive); as for `c1ccc2c(NCC3CCCO3)nc(-c3ccncc3)nc2c1` (stereo not drawn), 83% (active).

In the case of `Cc1ccc(C2CC(c3cccc(C)c3)n3nc(N)nc3N2)cc1` (stereo not drawn), the inhibition was 11.1% (inactive). As for `Cc1cc(C)c2c(-n3cccc3)c(C(=O)NNS(=O)(=O)c3ccc(F)cc3)sc2n1`, the figure is 98.1% (active); as for `Cc1ccc(NC(=S)NC(=O)c2ccc(-c3ccccc3)cc2)c(C)c1`, 19% (inactive). As for `N#Cc1ccc(-c2ccc(Cl)cc2)nc1Oc1ccc(F)cc1`, the figure is 6.8% (inactive).
